Reference: PMC11006913
Where a chain is given by its changes, count along the chain named.

What was measured:
Assay in all cases: PBM; 200 nM protein, PBS
Conditions in all cases: dsDNA, one strand shown
[1] = target: HOXA4 (Homo sapiens, UniProt Q00056 201-287, W262R)
[2] = target: HOXC9 (Homo sapiens, UniProt P31274 178-260, K195R)
[3] = target: HOXC9 (Homo sapiens, UniProt P31274 178-260)
[4] = target: HOXC9 (Homo sapiens, UniProt P31274 178-260, R193K)
[5] = target: HOXA4 (Homo sapiens, UniProt Q00056 201-287)
HOXA4 (Homo sapiens, UniProt Q00056 201-287), sequence (Q00056 201-287): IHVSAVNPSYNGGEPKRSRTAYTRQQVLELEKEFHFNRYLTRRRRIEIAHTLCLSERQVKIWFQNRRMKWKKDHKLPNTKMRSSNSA

[6] = target: VAX1 (Homo sapiens, UniProt Q5SQQ9 86-172)
VAX1, sequence (Q5SQQ9 86-172): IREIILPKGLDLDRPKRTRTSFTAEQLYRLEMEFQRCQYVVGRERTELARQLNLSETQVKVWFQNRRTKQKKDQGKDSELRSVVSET

[7] = target: HOXC9 (Homo sapiens, UniProt P31274 178-260, R222W)
HOXC9 (Homo sapiens, UniProt P31274 178-260, R222W), sequence (P31274 178-260 R222W): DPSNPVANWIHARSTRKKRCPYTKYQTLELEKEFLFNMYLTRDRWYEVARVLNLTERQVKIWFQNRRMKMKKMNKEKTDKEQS

[8] = target: HOXA2 (Homo sapiens, UniProt O43364 129-215, Y150S)
HOXA2 (Homo sapiens, UniProt O43364 129-215, Y150S), sequence (O43364 129-215 Y150S): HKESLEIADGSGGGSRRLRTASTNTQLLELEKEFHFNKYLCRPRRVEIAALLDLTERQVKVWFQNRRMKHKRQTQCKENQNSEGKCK

[9] = target: HOXA2 (Homo sapiens, UniProt O43364 129-215)
HOXA2 (Homo sapiens, UniProt O43364 129-215), sequence (O43364 129-215): as the sequence (O43364 129-215 Y150S) above, with S22Y counted along it

[10] = target: HOXB6 (Homo sapiens, UniProt P17509 132-218)
HOXB6, sequence (P17509 132-218): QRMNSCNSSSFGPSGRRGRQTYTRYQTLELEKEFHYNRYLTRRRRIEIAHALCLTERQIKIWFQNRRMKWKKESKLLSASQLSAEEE

[11] = target: T1, PAX4 (Homo sapiens, UniProt O43316 9-242)
T1 sequence: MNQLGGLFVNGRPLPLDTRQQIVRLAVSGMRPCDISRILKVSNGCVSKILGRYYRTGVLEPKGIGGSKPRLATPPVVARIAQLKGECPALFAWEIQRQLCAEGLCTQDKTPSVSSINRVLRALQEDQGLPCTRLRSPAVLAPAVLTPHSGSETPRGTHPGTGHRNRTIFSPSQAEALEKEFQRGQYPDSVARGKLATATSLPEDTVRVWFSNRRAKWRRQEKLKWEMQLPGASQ

[12] = target: T2, PAX4 (Homo sapiens, UniProt O43316 9-242, R227W)
T2 sequence: T1 sequence with R219W

[13] = target: HOXB9 (Homo sapiens, UniProt P17482 171-250)
HOXB9 (Homo sapiens, UniProt P17482 171-250), sequence (P17482 171-250): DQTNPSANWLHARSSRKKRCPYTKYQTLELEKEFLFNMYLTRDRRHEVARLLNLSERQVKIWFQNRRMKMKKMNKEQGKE

[14] = target: HOXB9 (Homo sapiens, UniProt P17482 171-250, R186Q)
HOXB9 (Homo sapiens, UniProt P17482 171-250, R186Q), sequence (P17482 171-250 R186Q): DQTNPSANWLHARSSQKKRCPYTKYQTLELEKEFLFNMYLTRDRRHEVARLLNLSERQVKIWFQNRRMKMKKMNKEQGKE

[15] = target: HOXA7 (Homo sapiens, UniProt P31268 116-202)
HOXA7 (Homo sapiens, UniProt P31268 116-202), sequence (P31268 116-202): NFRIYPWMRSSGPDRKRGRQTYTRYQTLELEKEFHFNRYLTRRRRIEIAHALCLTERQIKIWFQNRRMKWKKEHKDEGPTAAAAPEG

[16] = target: HOXA7 (Homo sapiens, UniProt P31268 116-202, W177C)
HOXA7 (Homo sapiens, UniProt P31268 116-202, W177C), sequence (P31268 116-202 W177C): as the sequence (P31268 116-202) above, with W62C counted along it

[17] = target: HOXB9 (Homo sapiens, UniProt P17482 171-250, T197M)
HOXB9 (Homo sapiens, UniProt P17482 171-250, T197M), sequence (P17482 171-250 T197M): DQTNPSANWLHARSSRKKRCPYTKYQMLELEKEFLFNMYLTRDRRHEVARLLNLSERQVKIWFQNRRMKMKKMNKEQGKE

[18] = target: T3, VENTX (Homo sapiens, UniProt O95231 78-163)
T3 sequence: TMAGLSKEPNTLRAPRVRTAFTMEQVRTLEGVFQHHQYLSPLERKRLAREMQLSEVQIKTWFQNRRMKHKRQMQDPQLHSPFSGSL

HOXC9 (Homo sapiens, UniProt P31274 178-260, R193K), sequence (P31274 178-260 R193K): as the sequence (P31274 178-260 R222W) above, with R16K, W45R counted along it
HOXC9 (Homo sapiens, UniProt P31274 178-260), sequence (P31274 178-260): as the sequence (P31274 178-260 R222W) above, with W45R counted along it
HOXC9 (Homo sapiens, UniProt P31274 178-260, K195R), sequence (P31274 178-260 K195R): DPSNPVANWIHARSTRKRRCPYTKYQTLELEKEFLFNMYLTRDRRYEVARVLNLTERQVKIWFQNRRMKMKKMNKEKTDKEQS
HOXA4 (Homo sapiens, UniProt Q00056 201-287, W262R), sequence (Q00056 201-287 W262R): as the sequence (Q00056 201-287) above, with W62R counted along it

Sequence: GTCAATTA
- binding signal [1]: 10.5 upbm affinity estimate (log intensity, higher = more binding, comparable within an allelic series)
- binding signal [2]: 11.9 upbm affinity estimate (log intensity, higher = more binding, comparable within an allelic series)
- binding signal [3]: 12 upbm affinity estimate (log intensity, higher = more binding, comparable within an allelic series)
- binding signal [4]: 11.9 upbm affinity estimate (log intensity, higher = more binding, comparable within an allelic series)
- binding signal [5]: 13.8 upbm affinity estimate (log intensity, higher = more binding, comparable within an allelic series)
- binding signal [6]: 13.3 upbm affinity estimate (log intensity, higher = more binding, comparable within an allelic series)
- binding signal [7]: 10.7 upbm affinity estimate (log intensity, higher = more binding, comparable within an allelic series)
- binding signal [8]: 10.7 upbm affinity estimate (log intensity, higher = more binding, comparable within an allelic series)
- binding signal [9]: 12.3 upbm affinity estimate (log intensity, higher = more binding, comparable within an allelic series)
- binding signal [10]: 11.7 upbm affinity estimate (log intensity, higher = more binding, comparable within an allelic series)

Sequence: CCCAGGCG
- binding signal [2]: 9.48 upbm affinity estimate (log intensity, higher = more binding, comparable within an allelic series)
- binding signal [3]: 9.7 upbm affinity estimate (log intensity, higher = more binding, comparable within an allelic series)
- binding signal [4]: 9.62 upbm affinity estimate (log intensity, higher = more binding, comparable within an allelic series)
- binding signal [7]: 9.63 upbm affinity estimate (log intensity, higher = more binding, comparable within an allelic series)
- binding signal [8]: 10.5 upbm affinity estimate (log intensity, higher = more binding, comparable within an allelic series)
- binding signal [9]: 7.13 upbm affinity estimate (log intensity, higher = more binding, comparable within an allelic series)

Sequence: AATTAGCC
- binding signal [11]: 12.1 upbm affinity estimate (log intensity, higher = more binding, comparable within an allelic series)
- binding signal [6]: 12.7 upbm affinity estimate (log intensity, higher = more binding, comparable within an allelic series)
- binding signal [12]: 10.6 upbm affinity estimate (log intensity, higher = more binding, comparable within an allelic series)

Sequence: AATTAAGC
- binding signal [11]: 12.2 upbm affinity estimate (log intensity, higher = more binding, comparable within an allelic series)
- binding signal [12]: 10.9 upbm affinity estimate (log intensity, higher = more binding, comparable within an allelic series)

Sequence: CAATTACG
- binding signal [1]: 10.4 upbm affinity estimate (log intensity, higher = more binding, comparable within an allelic series)
- binding signal [5]: 13.1 upbm affinity estimate (log intensity, higher = more binding, comparable within an allelic series)

Sequence: CCAATTAC
- binding signal [13]: 10.9 upbm affinity estimate (log intensity, higher = more binding, comparable within an allelic series)
- binding signal [14]: 10.6 upbm affinity estimate (log intensity, higher = more binding, comparable within an allelic series)

Sequence: AATTAAGA
- binding signal [11]: 12.2 upbm affinity estimate (log intensity, higher = more binding, comparable within an allelic series)
- binding signal [12]: 10.8 upbm affinity estimate (log intensity, higher = more binding, comparable within an allelic series)

Sequence: AATTAACT
- binding signal [15]: 11.2 upbm affinity estimate (log intensity, higher = more binding, comparable within an allelic series)
- binding signal [11]: 12.3 upbm affinity estimate (log intensity, higher = more binding, comparable within an allelic series)
- binding signal [12]: 10.9 upbm affinity estimate (log intensity, higher = more binding, comparable within an allelic series)
- binding signal [16]: 8.89 upbm affinity estimate (log intensity, higher = more binding, comparable within an allelic series)
- binding signal [10]: 11.6 upbm affinity estimate (log intensity, higher = more binding, comparable within an allelic series)

Sequence: AATTAAGT
- binding signal [11]: 12.1 upbm affinity estimate (log intensity, higher = more binding, comparable within an allelic series)
- binding signal [12]: 10.8 upbm affinity estimate (log intensity, higher = more binding, comparable within an allelic series)
- binding signal [8]: 10.8 upbm affinity estimate (log intensity, higher = more binding, comparable within an allelic series)
- binding signal [9]: 11.7 upbm affinity estimate (log intensity, higher = more binding, comparable within an allelic series)

Sequence: AATTAGCA
- binding signal [11]: 12.1 upbm affinity estimate (log intensity, higher = more binding, comparable within an allelic series)
- binding signal [12]: 10.9 upbm affinity estimate (log intensity, higher = more binding, comparable within an allelic series)
- binding signal [8]: 10.8 upbm affinity estimate (log intensity, higher = more binding, comparable within an allelic series)
- binding signal [9]: 12.1 upbm affinity estimate (log intensity, higher = more binding, comparable within an allelic series)

Sequence: GAGGGGGC
- binding signal [17]: 8.48 upbm affinity estimate (log intensity, higher = more binding, comparable within an allelic series)
- binding signal [13]: 8.37 upbm affinity estimate (log intensity, higher = more binding, comparable within an allelic series)
- binding signal [14]: 8.62 upbm affinity estimate (log intensity, higher = more binding, comparable within an allelic series)
- binding signal [8]: 10.2 upbm affinity estimate (log intensity, higher = more binding, comparable within an allelic series)
- binding signal [9]: 7.38 upbm affinity estimate (log intensity, higher = more binding, comparable within an allelic series)

Sequence: CCAATTAG
- binding signal [18]: 13.1 upbm affinity estimate (log intensity, higher = more binding, comparable within an allelic series)
- binding signal [11]: 12.2 upbm affinity estimate (log intensity, higher = more binding, comparable within an allelic series)
- binding signal [6]: 13.1 upbm affinity estimate (log intensity, higher = more binding, comparable within an allelic series)
- binding signal [12]: 10.8 upbm affinity estimate (log intensity, higher = more binding, comparable within an allelic series)
- binding signal [8]: 10.8 upbm affinity estimate (log intensity, higher = more binding, comparable within an allelic series)
- binding signal [9]: 12.1 upbm affinity estimate (log intensity, higher = more binding, comparable within an allelic series)

Sequence: ATTAATGC
- binding signal [15]: 11 upbm affinity estimate (log intensity, higher = more binding, comparable within an allelic series)
- binding signal [11]: 12.1 upbm affinity estimate (log intensity, higher = more binding, comparable within an allelic series)
- binding signal [12]: 10.9 upbm affinity estimate (log intensity, higher = more binding, comparable within an allelic series)
- binding signal [16]: 8.84 upbm affinity estimate (log intensity, higher = more binding, comparable within an allelic series)

Sequence: AATTAGTA
- binding signal [11]: 12.2 upbm affinity estimate (log intensity, higher = more binding, comparable within an allelic series)
- binding signal [12]: 11 upbm affinity estimate (log intensity, higher = more binding, comparable within an allelic series)
- binding signal [10]: 11.3 upbm affinity estimate (log intensity, higher = more binding, comparable within an allelic series)
